Source: PubChem BioAssay (National Center for Advancing Translational Sciences (NCATS))
Hits are enriched below; roughly 19% of the tested compounds scored in any of these assays.
uPA generation = qHTS for Inhibitors of Cell Surface uPA Generation; cell surface uPA generation assay, qHTS; Potency, µM (top dose mostly 38.3 µM), actives largely listed as inhibitors; 0.31% of 330,000 active; active = well fitted inhibition curve with a large enough effect; inconclusive = small, poorly fitted or top-dose-only effect; inactive = no such curve, though single readings can be large or run the other way; tested in mouse RAW 264.7 cells; note: nearly all actives have a fitted effect of over 55% in size
HT1080-NT tox = qHTS for induction of synthetic lethality in tumor cells producing 2HG: qHTS for the HT-1080-NT fibrosarcoma cell line; HT-1080-NT fibrosarcoma viability, CellTiter-Glo ATP luminescence, 48 h; Potency, µM (titrated, usually from 46.1 µM), most hits filed as cytotoxic; 1.6% of 360,000 active; AID 686970, 2013;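 note: NT is the 2HG producing partner of a matched IDH1 knockdown line; nearly all actives have a fitted effect of over 55% in size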
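Viability of the 2HG-overproducing fibrosarcoma line after 48 hours of compound exposure at 37 degrees C was determined by luminescence with CellTiter-Glo, and concentration-effect curves were then fitted and categorized.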
HT1080 IDH1KD tx = qHTS for induction of synthetic lethality in tumor cells producing 2HG: qHTS for the HT-1080-IDH1KD cell line; Potency, µM (highest dose often 46.1 µM), most hits filed as cytotoxic; HT-1080 IDH1 knockdown viability, ATP luminescence, 48 h; 2% of 360,000 active
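IDH1KD HT-1080 cells, 750/well, RPMI + 5% FBS; compound pinned after 2 h settling; 48 h, 37 °C; CellTiter-Glo luminescence; % activity normalised to DMSO and no-cell wells; curves fitted, classed by r2 and efficacy.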
TDP1 cell CPT = qHTS for Inhibitors of human tyrosyl-DNA phosphodiesterase 1 (TDP1): qHTS in cells in presence of CPT; chicken DT40 Tdp1-/-;hTDP1 cells + 20 nM CPT, ATP luminescence, 48 h; Potency, µM (doses to about 46.2 µM), hits mostly inhibitors; 12% of 420,000 active; AID 686979, 2013; note: nearly all actives have a fitted effect of over 55% in size
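Chicken DT40 Tdp1-/- cells complemented with human TDP1, 400 cells/well, exposed to compounds plus 20 nM camptothecin for at least 48 h at 37 C; viability read as ATP content by CellTiter-Glo luminescence.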
DT40 TDP1 no CPT = qHTS for Inhibitors of human tyrosyl-DNA phosphodiesterase 1 (TDP1): qHTS in cells in absence of CPT | 15% of 420,000 active | DT40 Tdp1-/- hTDP1 cells, no CPT, ATP luminescence, 48 h | Potency, µM (series often up to 46.2 µM), most hits filed as inhibitors; note: nearly all actives have a fitted effect of over 55% in size
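A cellular qHTS used chicken DT40 cells lacking endogenous Tdp1 but carrying stably transfected human TDP1. Compounds were applied without camptothecin, and cell growth kinetics were judged by ATP-dependent luminescence after ≥48 hr.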
IL1B secr inh = qHTS for Inhibitors of Inflammasome Signaling: IL-1-beta AlphaLISA Primary Screen; activity change, % at 57.5 µM; 4.7% of 360,000 active; THP-1 LPS/ATP IL-1B secretion, AlphaLISA, 16 h; hits give low values; in the data active = activity change below about -50%; inconclusive = mostly about -30% to -49%
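Secreted IL-1B measured by AlphaLISA bead assay after 16 h compound exposure of THP-1 cells; compounds (final up to 57.5 uM) added 1 h before LPS (250 ng/mL) and ATP (1.25 mM) stimulation; lower signal means less secretion.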
Hits are given with their value; . = inactive; ? = inconclusive; / = no result shown. Unless noted, calls come from the whole dose curve; as a rule, active = well fitted curve in the direction sought with a large enough effect; inconclusive = small, poorly fitted or top-dose-only effect, or another doubt; inactive = no such curve, though single readings can be large; an effect the other way counts as inactive or inconclusive.

SMILES	uPA generation	HT1080-NT tox	HT1080 IDH1KD tx	TDP1 cell CPT	DT40 TDP1 no CPT	IL1B secr inh
CCOC(=O)C1(Cc2cccc(OC)c2)CCN(Cc2cnc(C)s2)CC1	.	.	.	.	?	.
Cc1ccc(/C=C2/C(=O)ON=C2c2ccccc2)o1	.	.	.	20.6µM	14.6µM	.
Cc1cccc(NC(=O)Cc2c(F)cccc2Cl)n1	.	.	.	.	.	.
COc1cc2c(C(=O)N(C)c3cccc(C(F)(F)F)c3)cn(CC(C)C)c(=O)c2cc1OC	/	/	/	13µM	18µM	/
O=S(=O)(c1ccc(NC(=S)N/N=C/c2ccc(O)c(O)c2)cc1)N1CCOCC1	.	.	.	.	.	.
O=C(CN1C(=O)C2(SCC(=O)N2c2ccccc2)c2ccccc21)Nc1ccccc1C(F)(F)F (stereo not drawn)	/	/	/	23.1µM	?	/
Cc1nnc(NC(=O)CSCc2cc(=O)c3ccccc3[nH]2)s1	/	/	/	.	.	/
N#Cc1ccccc1OCC(=O)Nc1cccc(S(=O)(=O)N2CCCCCC2)c1	.	.	.	?	21µM	.
COc1ccc(NC(=O)C2CCN(S(=O)(=O)c3c(C)noc3/C=C/c3ccc(C)cc3)CC2)cc1Cl	/	/	/	.	.	/
Cc1ccc(C)c(S(=O)(=O)N2CCN(C(=O)c3cccnc3)CC2)c1	.	.	.	.	.	.
O=C(c1ccc(Cl)c(S(=O)(=O)NCc2cccnc2)c1)N1CCCC1	.	.	.	?	2.9µM	.
CCOc1cc(C(N)=O)cc(OCC)c1OCC	.	.	.	.	.	.
COc1ccc(S(=O)(=O)N2CCN(C(=O)c3ccc4ccccc4n3)CC2)cc1	.	.	.	?	.	.
Nc1ccc(NC(=O)c2cc(Cl)ccc2O)c(Cl)c1	/	/	/	.	?	/
COc1ccc(-c2cc(C(=O)NCc3ccco3)c3ccccc3n2)cc1OC	.	.	.	?	18µM	.
NC(=O)C12CCCC(Br)(CCC1)C2	.	.	.	.	.	-63
CCOC(=O)C1CCCN(C2=C(NS(=O)(=O)c3ccc(Br)cc3)C(=O)c3ccccc3C2=O)C1 (stereo not drawn)	.	?	.	18.4µM	16.4µM	.
CC(C)C(=O)C1=Cc2cc([N+](=O)[O-])ccc2OC1N1CCOCC1 (stereo not drawn)	.	.	.	?	26µM	.
CC(C)Oc1ccc(CNC(=O)c2ccc3nc(C(C)C)oc3c2)cc1	/	/	/	.	?	/
CC(CCc1ccccc1)NC(=O)Cn1c(=O)nc(-c2ccccc2F)c2cc(Cl)ccc21 (stereo not drawn)	/	/	/	.	.	/
Cc1ccc(C)c(N(CC(=O)NC2CCCC2)C(=O)c2oc(C(C)(C)C)cc2C)c1	.	?	?	8.2µM	9.2µM	?
CCC1Sc2ccccc2N(CC(=O)NCc2ccc(C)cc2)C1=O (stereo not drawn)	/	/	/	?	23µM	/
COc1ccc(C)cc1S(=O)(=O)N1CCN(C(=O)c2ncoc2-c2ccc(F)cc2)CC1	.	.	.	.	?	.
CSc1cccc(NC(=O)CCCn2c(=O)c3cccn3c3cccnc32)c1	.	.	.	?	21µM	.
CC(=O)N1CCC[C@@]2(CCN(c3ccccc3)C2)C1	/	/	/	.	.	/
SMILES	uPA generation	HT1080-NT tox	HT1080 IDH1KD tx	TDP1 cell CPT	DT40 TDP1 no CPT	IL1B secr inh
FC(F)Sc1ccc(NC(=S)NC2CCCCC2)cc1	/	?	?	?	.	?
CCCC(=O)C1=C(O)C(C(=O)OC)C(C)(C)CC1=Nc1cccc2ccccc12 (stereo not drawn)	.	?	?	?	23µM	.
Cc1csc(SCC(=O)Nc2cccc3nsnc23)n1	.	.	.	7.31µM	?	.
CCOC(=O)CC1C(=O)NCCN1S(=O)(=O)c1ccc(NC(C)=O)cc1 (stereo not drawn)	.	.	.	.	.	.
CC(C)(C)C1COc2ccccc2N1C(=O)c1ccccc1Cl (stereo not drawn)	.	.	.	?	?	.
CCOc1ccccc1C(=O)Nc1ccc2nc(N(CC)CC)cc(C)c2c1	/	/	/	20.6µM	20.6µM	/
Cc1ccccc1-c1nnc(CN2CCN(c3ccccn3)CC2)o1	/	/	/	.	.	/
CCOc1ccccc1CN(CCc1ccc2c(c1)OCO2)Cc1cccc(OC)c1OC	/	/	/	18.4µM	16.4µM	/
Cc1ccc(-c2cc(-c3ccccc3)no2)c(O)c1	.	.	.	.	.	.
CCOC(=O)Cc1cc(-c2ccc(O)cc2)nc2ccc3ccccc3c12	.	?	?	?	?	.
COc1ccc(C2=CC(=O)C[C@H](c3ccc(F)cc3)C2)c(F)c1F	.	.	.	?	?	?
Cc1sc(NC(=O)C2=COCCO2)nc1-c1ccc(F)cc1	.	.	.	16µM	21µM	.
COc1ccc([N+](=O)[O-])cc1C(=O)Nc1ccc(Cc2ccncc2)cc1	.	.	.	.	?	.
CN(C(=O)c1cccc(NC(=O)Cc2ccc(NC(=O)C3CCCN(C(=O)C4CCCCC4)C3)cc2)c1)C1CCC1 (stereo not drawn)	.	.	.	?	?	.
COc1ccc(CN2CCCC(N3CCN(c4cccc(Cl)c4)CC3)C2)cc1OC (stereo not drawn)	.	.	.	?	23µM	.
CCNc1nc(NCC)nc(N(C#N)CCOc2ccccc2)n1	.	.	.	?	.	.
O=C1[C@H](Cc2ccccc2)NCCCC[C@H](c2ccco2)N1Cc1ccccc1	.	?	?	13µM	20.6µM	.
O=C(c1ccccc1)c1cccc(NC(=O)c2ccc(Br)o2)c1	.	.	.	?	?	-64.3
O=C(c1ccc(S(=O)(=O)N2CCCCCC2)cc1)N1CCN(c2ccccc2)CC1	.	.	.	.	?	.
